# Target: T1, Testis-specific serine/threonine-protein kinase 2 (Homo sapiens) (UniProt Q96PF2)
# T1 sequence (whole entry): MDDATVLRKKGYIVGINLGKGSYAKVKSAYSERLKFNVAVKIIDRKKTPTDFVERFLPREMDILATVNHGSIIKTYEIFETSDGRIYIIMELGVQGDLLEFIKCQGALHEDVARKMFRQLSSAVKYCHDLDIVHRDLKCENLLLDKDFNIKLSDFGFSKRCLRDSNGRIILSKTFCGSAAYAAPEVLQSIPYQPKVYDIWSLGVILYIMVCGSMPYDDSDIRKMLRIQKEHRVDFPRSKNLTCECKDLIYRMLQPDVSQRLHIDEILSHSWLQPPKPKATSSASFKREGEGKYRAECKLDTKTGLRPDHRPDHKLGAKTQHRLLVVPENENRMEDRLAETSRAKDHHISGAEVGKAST
# Details: at 1 µM
row,SMILES,residual activity [%]
1,Nc1ncnc2c1cnn2-c1ccccc1,93
2,Oc1c2ccccc2c2c3c(cccc13)N=N2,92
3,Nc1nc(Nc2ccc(S(N)(=O)=O)cc2)nn1C(=S)Nc1c(F)cccc1F,61
4,c1ccc(-c2cnc(Nc3ccc(OCCN4CCCC4)cc3)s2)cc1,100
5,O=C1NC(=O)c2c1c1c3ccccc3[nH]c1n1cncc21,83
6,Oc1ccc(Nc2nc(-c3ccc(Cl)cc3)cs2)cc1,101
7,CCOC(=O)c1c(C)[nH]c(/C=C2\C(=O)Nc3ccccc32)c1C,90
8,CC#CC(=O)Nc1cc2c(Nc3ccc(F)c(Cl)c3)ncnc2cn1,87
9,C[C@@H](N)[C@H]1CC[C@H](C(=O)Nc2ccncc2)CC1,102
10,COc1cc2ncnc(Nc3ccc(NC(=O)c4ccccc4)cc3)c2cc1OC,106
11,COc1ccc(C(=O)Nc2sc3c(c2C(N)=O)CCCC3)cc1OC,94
12,c1ccc(-c2n[nH]c3c2oc2ccccc23)cc1,96
13,Nc1n[nH]c2nnc(-c3c(-c4ccccc4)nn4ccccc34)cc12,104
14,CCN(CC)C(=O)c1ccc(Nc2nc(OCC3CCCCC3)c3nc[nH]c3n2)cc1,62
15,CNc1cc2c(Nc3cccc(Br)c3)ncnc2cn1,104
16,CCCCc1c(-c2ccc(O)cc2)[nH]c2nccnc12,94
17,Nc1ncnc2c1c(-c1ccc(Oc3ccccc3)cc1)cn2C1CCCC1,86
18,O=C(O)/C=C/c1cc(Br)c(Br)c(Br)c1Br,96
19,Cc1nc2cc3nc(-c4cccs4)cnc3cc2n1C,104
20,CN(C)CCCn1cc(C2=C(c3c[nH]c4ccccc34)C(=O)NC2=O)c2ccccc21,103

# Source: ChEMBL document CHEMBL2218924, “A broad activity screen in support of a chemogenomic map for kinase signalling research and drug discovery” (Biochem J, 2013)
